Measured values taken from PubChem BioAssay (NCI).
The panel holds about 83,000 compounds, 20% with a hit somewhere; the sample as a whole holds those more often.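 The endpoint reported here, percent growth, reads 100 for growth as untreated, 0 for no net growth and -100 for all cells dead.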 Unmarked numbers belong to inactive results. Activity calls are given as the source filed them. Rule for the calls: active = growth percent below 10; inactive = the rest.

Legend:
Test in all cases: NCI-60 one-dose screen, 48 h (100 = growth as untreated, 0 = no growth, -100 = all killed)
Conditions in all cases: 10 µM unless noted
T-47D breast = tested on: T-47D breast
BT-549 breast = tested on: BT-549 breast
MDA-MB-435 melanoma = tested on: MDA-MB-435 melanoma
SW-620 colon = tested on: SW-620 colon
MCF7 breast = tested on: MCF7 breast
HCT-116 colon = tested on: HCT-116 colon
HCC-2998 colon = tested on: HCC-2998 colon
KM12 colon = tested on: KM12 colon

| Compound | growth (T-47D breast) | growth (BT-549 breast) | growth (MDA-MB-435 melanoma) | growth (SW-620 colon) | growth (MCF7 breast) | growth (HCT-116 colon) | growth (HCC-2998 colon) | growth (KM12 colon) |
| --- | --- | --- | --- | --- | --- | --- | --- | --- |
| CCN(CC)CCCC(Cc1ccccc1)Nc1c2ccc(Cl)cc2nc2ccc(OC)cc12 (stereo not drawn) | -6.99% (active) | 53.3% | -66.5% (active) | 13.2% | -9.45% (active) | 14.6% | -72.1% (active) | 45.3% |
| Cc1ccc(-c2nc(SCC(=O)N3CCN(c4cc5c(cc4F)c(=O)c(C(=O)O)cn5C4CC4)CC3)nc(Cl)c2C#N)cc1 | 91.1% | 103% | 106% | 103% | 94.9% | 101% | 98.8% | 102% |
| CC(=O)Nc1sc2c(c1-c1nc3ccccc3s1)CNC2 | 4.49% (active) | 58.1% | 29.7% | 18.8% | 5.45% (active) | 18.8% | 33.6% | 22.8% |
| COc1ccc(C(c2cc(OC)c(OC)c(OC)c2)N2CCCCC2)cc1 (stereo not drawn) | 33.6% | 49.7% | -21.8% (active) | 14.5% | 23.6% | 29.1% | 79.6% | 30.2% |
| Nc1cc(C(=O)O)cc(-n2c(O)c(C=C3N=c4ccccc4=N3)sc2=S)c1 | 95.2% | 103% | 103% | 96.8% | 94.5% | 99.4% | 99.3% | 103% |
| CCN1C2CCC1/C(=C\c1ccccc1)C(=O)/C2=C/c1ccccc1 | 56.9% | 48.6% | 30.7% | 42.4% | 25.2% | 15.6% | 80.1% | 20.6% |
| O=C(NCCCCCCNC(=O)OCc1ccc2c(Cl)cc(Cl)c(O)c2n1)OCc1ccc2c(Cl)cc(Cl)c(O)c2n1 | -48.5% (active) | -14.4% (active) | -82.9% (active) | -62.8% (active) | -36.7% (active) | -54.7% (active) | -88.3% (active) | -74.6% (active) |
| O=C1C(Cl)=C(Nc2ccccc2)C(=O)c2ccccc21 | -2.5% (active) | -94.7% (active) | -97.7% (active) | -72% (active) | -58% (active) | -96.2% (active) | -15.6% (active) | 46.9% |
| C[N+]1=C(/C=C/c2ccccc2Cl)C(C)(C)c2ccccc21 | 86.4% | 109% | 100% | 92.4% | 94.7% | 90.8% | 103% | 96.6% |
| COc1ccc(Nc2ncc(C#N)c(NCCCNC(=O)C3CCC3)n2)cc1 | 109% | 70.6% | 68.5% | 41.5% | 63.7% | 50.1% | 97.2% | 64.2% |
| CNC(=O)Nc1ccc(-c2ccc3ncnc(Nc4cccc(Cl)c4)c3c2)cc1 | -4.13% (active) | 50.9% | 64% | 93.9% | 22.6% | 65.9% | 74% | 61.3% |
| Cc1ccc2nc(-c3ccc(C(=O)N/N=C/c4ccc([N+](=O)[O-])cc4)cc3)[nH]c2c1 | 91.1% | 106% | 102% | 106% | 88.3% | 103% | 105% | 97.6% |
| CCCC(=O)NC(c1ccc2c(c1)OCO2)c1cc(Cl)c2cccnc2c1O (stereo not drawn) | 23% | 63.3% | 37.5% | 24.7% | 17.5% | 23.1% | 43.1% | 33.9% |
| O=C(Cn1nc(-c2cccc3ccccc23)ccc1=O)NCc1cccc(Cl)c1 | 9.17% [50 µM] (active) | 44.3% [50 µM] | 45.5% [50 µM] | 55% [50 µM] | 20.1% [50 µM] | 33.5% [50 µM] | 54.6% [50 µM] | 41.7% [50 µM] |
| COC(=O)Cn1c2c(c3c(OC)cccc31)C(=O)c1ccccc1-2 | 89.7% | 103% | 112% | 96.9% | 85.9% | 89.1% | 89.8% | 107% |
| O=C(CCCCCCCC(=O)N1CCCCC1)N1CCCCC1 | 117% | 96.4% | 105% | 92.2% | 97.1% | 94.8% | 86.5% | 100% |

| Compound | growth (T-47D breast) | growth (BT-549 breast) | growth (MDA-MB-435 melanoma) | growth (SW-620 colon) | growth (MCF7 breast) | growth (HCT-116 colon) | growth (HCC-2998 colon) | growth (KM12 colon) |
| --- | --- | --- | --- | --- | --- | --- | --- | --- |
| O=C(CSc1nnnn1-c1ccccc1)Nc1ccc(Oc2ccccc2)cc1 | 90.9% | 112% | 106% | 98.9% | 102% | 104% | 100% | 99.4% |
| Cc1nc2ccccc2c(/C=C/c2ccc(F)cc2)c1C(=O)/C=C/c1ccccc1 | 10.9% | 30.7% | -9.7% (active) | -1.98% (active) | 11.4% | -69.9% (active) | 22% | 11.9% |
| O=c1oc2c(cc1-c1ccccc1)c[n+]([O-])c1ccccc21 | 91% | 95.5% | 101% | 103% | 91.1% | 98.8% | 107% | 104% |
| CSc1ccc(N2C(=N)C(=S)N(c3ccc(C)cc3)C2=O)cc1 | 83% | 72.2% | 102% | 103% | 85.4% | 93.7% | 104% | 96.5% |
| COC(=O)c1nc(-c2ccccc2)oc1S(=O)(=O)N1CCCC(C)C1 (stereo not drawn) | 69.2% | 75% | 84.5% | 35.4% | 47.3% | 63.9% | 104% | 97.7% |
| CCOC(=O)C/C(=N\Nc1cc(=O)[nH]c2ccc(OC)cc12)C(=O)OCC | 101% | 110% | 99% | 90.3% | 87.9% | 101% | 101% | 99.2% |
| O=C(O)CC(C(=O)O)/C(=C\c1ccccc1)c1ccccc1 (stereo not drawn) | 93.1% | 122% | 115% | 103% | 94.7% | 119% | 108% | 108% |
| COc1ccc2c(c1)oc1c(C)c3c(c(C)c12)C(=O)N(CCOS(C)(=O)=O)C3=O | 103% | 90% | 94.9% | 94.2% | 73.7% | 94.1% | 100% | 107% |
| O=[N+]([O-])c1ccccc1Sc1ccccc1[N+](=O)[O-] | 81.5% | 100% | 103% | 110% | 108% | 94.9% | 97.5% | 92.6% |
| COc1ccc(-c2cc(-c3cc(OC)ccc3OC)nc(SCC(C)=O)c2C#N)cc1 | 57.9% | 61% | 36.1% | 92.1% | 70.6% | 74% | 84.5% | 60.2% |
| COc1ccc(Oc2ccc(/C=C/C(=O)c3ccc(OC)c(OC)c3)cc2)cc1 | 60.8% | 85.3% | 90.3% | 83.9% | 56.3% | 69.3% | 104% | 79% |
| Cc1ccc(S(=O)(=O)N2CCCN(c3nc(-c4ccccc4)nc4nc(-c5ccccc5)oc34)CC2)cc1 | 90.8% | 117% | 104% | 111% | 93.4% | 104% | 107% | 109% |
| COC(=O)c1ccc2cc(OC)c(OC)cc2c1 | 96.1% | 90.5% | 98.8% | 99% | 92.2% | 95.6% | 98.8% | 108% |
| O=[N+]([O-])c1ccccc1Nc1ccc2ccccc2c1 | 91.1% | 84.8% | 99% | 83.8% | 74.9% | 82.9% | 105% | 99.4% |
| CC1=C(Cl)C(=O)c2cc(C)ccc2C1=O | 96.9% | 97.9% | 105% | 105% | 91.2% | 106% | 104% | 102% |
